ELG1 genotoxic: genotoxicity induction in ELG1-luciferase HEK293T cells; HEK293T ELG1-luciferase reporter, luminescence, 16 h; Potency, µM (highest dose often 46 µM), most hits filed as activators; 330,000 tested, 1.3% active; AID 504466; further: nearly all actives have a fitted effect of over 60% in size
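Genotoxic stress is detected as increased luminescence from luciferase-tagged ELG1 in HEK293T cells, measured with ONE-Glo after a 16 hr treatment at 37 °C.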
p53 reactivator: restores transcriptional activity of mutant p53 | H1299 p53-A138V BP100-luciferase reporter, luminescence, 24 h | Potency, µM (highest dose often 92.2 µM), most hits filed as activators | 320,000 tested, 0.063% active; further: nearly all actives have a fitted effect of over 45% in size
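H1299 (p53-null), stable ts p53-A138V + BP100-Luc; 1000 cells/well, Opti-MEM/10% FBS; cpd 4 pt, 1:5; 24 h, 37 deg C, 5% CO2; detection reagent 10 min RT; luminescence.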
ELG1 repair inh: blocks ELG1-dependent DNA repair in HEK293T cells; 330,000 tested, 2.3% active; Potency, µM (highest dose often 46.1 µM), actives largely listed as inhibitors; HEK293T ELG1-luciferase reporter, luminescence, 16 h; DNA damage induced by 5-fluorouridine; further: nearly all actives have a fitted effect of over 55% in size
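Quantitative HTS, concentration-response format. 2,000 cells/well co-treated with 5-fluorouridine and compound, 16 hr in 5% CO2 at 37 °C; ONE-Glo luminescence read after 30 min.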
AT treatment: potential ataxia-telangiectasia treatment; F2112 A-T fibroblasts, KAP-1 phosphorylation AlphaLISA; neocarzinostatin DNA damage 30 min before lysis; Potency, µM (top dose mostly 57.5 µM), usual class: activators; 320,000 tested, 0.19% active; further: nearly all actives have a fitted effect of over 45% in size
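ATM-like activity read as KAP-1 phosphorylation via AlphaLISA donor/acceptor antibody pairs after lysis and 6 hr at 25C. Cells were ATM-null patient fibroblasts (F2112, hTERT), dosed 60 min, then exposed to the DSB inducer NCS for 30 min.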
SW480 rereplic: DNA re-replication induction in SW480 cells; SW480 DNA re-replication, Hoechst DNA content imaging, 48 h; Potency, µM (top dose mostly 46.1 µM), usual class: activators; 340,000 tested, 1.8% active; AID 624297; further: nearly all actives have a fitted effect of over 55% in size
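Hoechst fluorescence of nuclei (405 nm excitation, 500-530 nm emission) measured by plate-scanning imager after 48 hr compound exposure at 37 C; re-replication scored as increased number of nuclei with elevated intensity.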
MCF10A rerep: induces DNA re-replication in MCF 10a normal breast cells. MCF 10A DNA re-replication, Hoechst nuclear intensity, 48 h. AID 624296. 350,000 tested, 2.9% active. Potency, µM (titrated, usually from 46.1 µM), most hits filed as activators; further: nearly all actives have a fitted effect of over 50% in size
Of the large screens only hits and unclear results are named; the others gave an inactive call; ! = repeats disagree. Only some compounds are listed: those with a hit (about 7.1% of all), similar ones and a draw of the others. The call rests on the fitted dose curve; in most records, active means well fitted curve in the direction sought with a large enough effect; inconclusive means small, poorly fitted or top-dose-only effect, or another doubt; inactive means no such curve, though single readings can be large; an effect the other way counts as inactive or inconclusive.

O=C(Nc1ccc(N2CCN(C(=O)c3cccs3)CC2)c(Cl)c1)c1ccco1	ELG1 repair inh 21µM, MCF10A rerep inconclusive (no result: AT treatment)
CN(c1ccc(C(=O)Nc2cccnc2)cc1)S(=O)(=O)c1ccc(Cl)cc1	none
COc1ccc(-n2ncc3c(N4CCN(c5cccc(C)c5C)CC4)ncnc32)cc1	none
COC(=O)c1cc(=O)n(-c2ccc(F)cc2)c(=Nc2ccc(F)cc2)s1	ELG1 repair inh inconclusive, SW480 rereplic inconclusive, MCF10A rerep 5.17µM
C=CCn1c(SCc2nc3ccccc3c(=O)[nH]2)nc2scc(C3CC3)c2c1=O	SW480 rereplic inconclusive, MCF10A rerep 21µM
O=C1NC(=S)S/C1=C\c1cc2ccccc2nc1N1CCCCC1	ELG1 repair inh 16.4µM, MCF10A rerep inconclusive
O=C(NCc1ccccc1Cl)C1CCN(S(=O)(=O)N2CCCCCC2)CC1	ELG1 repair inh 18µM, SW480 rereplic inconclusive
COc1ccc(CCn2nc(C)c([N+](=O)[O-])c2C)cc1	ELG1 genotoxic 16µM, ELG1 repair inh inconclusive
CC1CCCN(c2ccc(C(=O)Nc3ccc4c(c3)OCO4)cc2[N+](=O)[O-])C1 (configuration not stated)	ELG1 repair inh 20.6µM
O=C(COc1ccc(Br)cc1Br)NC(=O)NC1CCCC1	ELG1 genotoxic inconclusive, ELG1 repair inh inconclusive
C=CCn1c(SCc2nc3cc(C(=O)OC)ccc3c(=O)[nH]2)nc2sc(CC)cc2c1=O	ELG1 repair inh 8.2µM
COc1ccc(C2=NN(c3ccc(C(=O)O)cc3)C(c3ccc(OC)c(OC)c3)C2)cc1 (configuration not stated)	ELG1 genotoxic 23.1µM, ELG1 repair inh inconclusive, AT treatment 28.2µM, SW480 rereplic 18.4µM, MCF10A rerep 3.26µM
O=c1c2ccccc2nc(/C=C/c2ccc(Br)cc2)n1CCCO	MCF10A rerep inconclusive
CCOC(=O)c1[nH]c2c(c1C)C(=O)CC(c1ccco1)C2 (configuration not stated)	ELG1 genotoxic inconclusive, SW480 rereplic 0.18µM, MCF10A rerep 9.2µM
CC(=O)c1c(C)[nH]c(C(=O)NCCc2ccc(Cl)cc2)c1C	MCF10A rerep 3.7µM
COc1ccc(S(=O)(=O)N2CCOCC2)cc1NC(=O)CN(C)Cc1c(F)cccc1Cl	ELG1 repair inh 20.6µM
O=[N+]([O-])c1ccc(/C=N/Nc2nc(-c3ccccc3)c3cc(Br)ccc3n2)o1	none
CCN(CC)S(=O)(=O)c1ccc(Cl)c(NC(=S)NC(=O)C2CCCC2)c1	ELG1 repair inh inconclusive, SW480 rereplic 4.61µM, MCF10A rerep inconclusive
CCn1c(=O)c(C(=O)CN2CCN(Cc3ccc4c(c3)OCO4)CC2)c(N)n(Cc2ccccc2)c1=O	ELG1 repair inh inconclusive
Cc1sc2nc(C(C)C)nc(SCC(=O)N3c4ccccc4CC3C)c2c1C (configuration not stated)	MCF10A rerep inconclusive
COc1ncccc1-c1nnn(-c2ccccc2)n1	ELG1 genotoxic 8.2µM, ELG1 repair inh inconclusive
CCOC(=O)[C@@H]1[C@H]2COc3cc(OC)ccc3[C@@H]2N2C(=O)N(c3ccc(F)cc3)C(=O)[C@]12C	none (no result: p53 reactivator)
CCOc1ccc(OCC)c(NC(=O)CN2CCN(c3cccc(C)c3)C(C)C2)c1 (configuration not stated)	ELG1 repair inh inconclusive, SW480 rereplic inconclusive, MCF10A rerep 15µM
CCOc1ccc(C(C)=O)cc1COC(=O)CNC(=O)C12CC3CC(CC(C3)C1)C2	ELG1 repair inh inconclusive
Cc1ccc(NC(=O)c2cc(=O)c3ccccc3o2)cc1S(=O)(=O)N1CCOCC1	ELG1 repair inh 23µM
COc1ccc(NC(=O)c2ccccc2-c2ccc(C(F)(F)F)cc2)cc1S(=O)(=O)N1CCOCC1	none
Cc1c(C(=O)O)sc2ncnc(N3CCCCC3C)c12 (configuration not stated)	none
COc1ccccc1C(=O)CSc1nccn1C	ELG1 repair inh inconclusive (no result: p53 reactivator)
COc1ccc(NC(=S)NCCCc2ccccc2)cc1	SW480 rereplic 18µM
COc1ccc(-n2ncc3c(N4CCCCC4)ncnc32)cc1	ELG1 genotoxic 0.065µM, ELG1 repair inh inconclusive
O=C(Nc1ncc2c(n1)CC(c1cccc(Cl)c1)CC2=O)c1ccco1 (configuration not stated)	AT treatment 12.6µM
Cc1ccc(NC(=O)COC(=O)c2ccc(CN3CCCC3=O)cc2)cc1C	none
CC(Sc1cccc[n+]1[O-])C(=O)NC1CCCCC1C (configuration not stated)	ELG1 repair inh inconclusive
O=C1C=CC(=O)N1CCNc1ncc(C(F)(F)F)cc1Cl	ELG1 repair inh inconclusive, SW480 rereplic 8.2µM, MCF10A rerep 5.8µM
CCOC(=O)c1sc(NC(=O)CNCc2ccccn2)c(C(=O)OCC)c1C	ELG1 repair inh 11.6µM, MCF10A rerep inconclusive
Cc1cccc2c3c([nH]c12)C(=O)CC(C)(C)S3	none
COc1ccc(OC)c(-c2csc(NC(=O)CN3C(=O)C4CCCCC4C3=O)n2)c1 (configuration not stated)	none
O=C(/C=C/c1cn(CC(O)CN2CCCCCC2)c2ccccc12)c1cccs1 (configuration not stated)	SW480 rereplic 18µM, MCF10A rerep 15µM
COCCNC(=O)C(=O)Nc1cc2c3c(c1)CCC(=O)N3CCC2	SW480 rereplic inconclusive, MCF10A rerep inconclusive
COc1ccc([N+](=O)[O-])cc1NC(=O)COC(=O)c1ccccn1	none
COc1cc2sc(NC(=O)c3ccco3)nc2cc1Cl	ELG1 genotoxic 2.3µM, ELG1 repair inh inconclusive
COc1ccc(NC(=O)c2ccc(N3C(=O)C4CC=C(C)CC4C3=O)cc2)c(OC)c1 (configuration not stated)	none
Cc1cccc(NC(=O)CSc2nc(-c3ccco3)nc3cc(=O)[nH]n23)c1	none (no result: ELG1 genotoxic, p53 reactivator, ELG1 repair inh, SW480 rereplic, MCF10A rerep)
O=C(c1cc(COc2ccc(F)cc2Cl)on1)N1CCCCCC1	ELG1 genotoxic inconclusive, ELG1 repair inh inconclusive, MCF10A rerep inconclusive
NS(=O)(=O)c1ccc(N2N=C(c3ccccc3)CC2c2ccccc2Br)cc1 (configuration not stated)	SW480 rereplic 11.6µM, MCF10A rerep inconclusive
Cc1cc(S(=O)(=O)N2CCN=C2c2ccccc2)ccc1F	none
COc1ccccc1NS(=O)(=O)c1ccc(Cl)c(NC(=S)NC(=O)C2CCCC2)c1	ELG1 repair inh inconclusive, MCF10A rerep inconclusive
CCOC(=O)N1CCN(C(=O)C2CC(=O)N(c3ccc(C)cc3)C2)CC1 (configuration not stated)	SW480 rereplic inconclusive
CCN(CC(=O)Nc1ccccc1OC)CC(=O)Nc1ccccc1C(F)(F)F	ELG1 repair inh inconclusive, SW480 rereplic inconclusive, MCF10A rerep inconclusive
COCCOc1ccc(C(F)(F)F)cc1NC(=O)COC(=O)Cc1c[nH]c2ccccc12	none

Screening data: PubChem, National Center for Advancing Translational Sciences (NCATS)
